Test results: article PMC7862700, “An all-to-all approach to the identification of sequence-specific readers for epigenetic DNA modifications on cytosine”

Assays:
Test in all cases: DAPPL (digital affinity profiling via proximity ligation, sequencing); 10 mM Tris-HCl pH 7.5, 50 mM NaCl, 1 mM DTT, 4% glycerol, room temperature, 30 min; GST-TFs on glutathione beads, 16-mer random dsDNA library, 0.1% formaldehyde crosslink after washing; high values mean tight binding
Conditions in all cases: protein: recombinant; tags: N-terminal GST; dsDNA, one strand shown
FLI1 = molecular target: T1, FLI1 (Homo sapiens, UniProt Q01543 1-452)
T1 sequence: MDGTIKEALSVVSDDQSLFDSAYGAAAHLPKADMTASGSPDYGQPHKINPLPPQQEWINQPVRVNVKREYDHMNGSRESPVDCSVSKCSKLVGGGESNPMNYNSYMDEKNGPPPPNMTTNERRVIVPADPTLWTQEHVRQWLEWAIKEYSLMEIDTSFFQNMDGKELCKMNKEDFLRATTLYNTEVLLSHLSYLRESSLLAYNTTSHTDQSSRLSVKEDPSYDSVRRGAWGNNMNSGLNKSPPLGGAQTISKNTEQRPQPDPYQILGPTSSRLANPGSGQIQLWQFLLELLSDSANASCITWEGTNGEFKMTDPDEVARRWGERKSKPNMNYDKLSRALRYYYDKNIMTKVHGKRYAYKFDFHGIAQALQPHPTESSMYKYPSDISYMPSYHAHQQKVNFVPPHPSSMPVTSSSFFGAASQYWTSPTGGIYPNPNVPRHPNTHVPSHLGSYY
Outline: (§1)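 After expression in yeast as GST fusions, human transcription factors were bound to glutathione beads, DNA-barcoded and mixed with a tag-only sample. The pools were incubated with 200 nmole of a 16-mer random double-stranded DNA library in Tris/NaCl/DTT/glycerol buffer (30 min, room temperature), washed and crosslinked with 0.1% formaldehyde. Proximity ligation with BsaI/T4 ligase ran for 1 h at 37 °C, before PCR amplification and sequencing on an Illumina NextSeq500. Binding signal is a hexamer's read frequency for a factor divided by its frequency for the tag-only sample.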

ELK1 = molecular target: T2, ELK1 (Homo sapiens, UniProt P19419 1-428)
T2 sequence: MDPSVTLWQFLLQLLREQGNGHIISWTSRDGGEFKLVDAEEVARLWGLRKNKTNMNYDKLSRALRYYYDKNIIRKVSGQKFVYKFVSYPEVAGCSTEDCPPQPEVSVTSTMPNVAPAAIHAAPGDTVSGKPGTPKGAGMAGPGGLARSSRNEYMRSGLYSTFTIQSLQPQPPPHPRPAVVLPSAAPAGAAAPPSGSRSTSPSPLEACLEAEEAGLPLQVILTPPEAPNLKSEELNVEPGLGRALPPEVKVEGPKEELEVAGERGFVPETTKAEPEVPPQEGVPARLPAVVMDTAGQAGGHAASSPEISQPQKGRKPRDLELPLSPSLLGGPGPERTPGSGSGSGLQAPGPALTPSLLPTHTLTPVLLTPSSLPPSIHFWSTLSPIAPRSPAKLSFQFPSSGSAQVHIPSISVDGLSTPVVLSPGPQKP
Outline: as §1

GABPA = molecular target: T3, GABPA (Homo sapiens, UniProt Q06546 1-454)
T3 sequence: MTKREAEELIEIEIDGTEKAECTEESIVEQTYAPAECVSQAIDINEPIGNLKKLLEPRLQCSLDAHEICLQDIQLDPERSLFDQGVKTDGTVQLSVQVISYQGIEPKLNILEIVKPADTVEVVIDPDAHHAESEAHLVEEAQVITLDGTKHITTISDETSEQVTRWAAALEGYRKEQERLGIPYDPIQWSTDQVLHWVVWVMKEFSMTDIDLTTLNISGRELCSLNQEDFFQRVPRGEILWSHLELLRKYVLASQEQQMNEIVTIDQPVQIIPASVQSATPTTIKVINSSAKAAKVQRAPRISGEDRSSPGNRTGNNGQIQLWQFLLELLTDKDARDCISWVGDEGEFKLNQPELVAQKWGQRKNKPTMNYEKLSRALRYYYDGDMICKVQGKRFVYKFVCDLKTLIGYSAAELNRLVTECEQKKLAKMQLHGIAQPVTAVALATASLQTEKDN
Outline: as §1

ERG = molecular target: T4, ERG (Homo sapiens, UniProt P11308 1-479)
T4 sequence: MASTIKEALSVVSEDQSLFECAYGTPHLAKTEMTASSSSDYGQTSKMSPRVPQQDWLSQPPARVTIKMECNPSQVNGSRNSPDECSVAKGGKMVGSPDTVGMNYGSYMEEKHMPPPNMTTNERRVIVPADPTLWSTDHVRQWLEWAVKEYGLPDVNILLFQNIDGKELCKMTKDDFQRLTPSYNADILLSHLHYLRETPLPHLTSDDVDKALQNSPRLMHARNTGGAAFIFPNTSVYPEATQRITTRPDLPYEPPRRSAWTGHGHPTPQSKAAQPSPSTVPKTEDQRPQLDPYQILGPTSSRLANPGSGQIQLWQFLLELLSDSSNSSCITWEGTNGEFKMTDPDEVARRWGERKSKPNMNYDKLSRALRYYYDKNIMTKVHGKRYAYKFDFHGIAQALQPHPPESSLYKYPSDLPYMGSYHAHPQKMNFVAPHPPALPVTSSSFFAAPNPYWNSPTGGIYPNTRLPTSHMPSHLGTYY
Outline: as §1

ELF1 = ELF1 (Homo sapiens, UniProt P32519 1-619)
Outline: as §1

EHF = molecular target: T5, EHF (Homo sapiens, UniProt Q9NZC4 1-300)
T5 sequence: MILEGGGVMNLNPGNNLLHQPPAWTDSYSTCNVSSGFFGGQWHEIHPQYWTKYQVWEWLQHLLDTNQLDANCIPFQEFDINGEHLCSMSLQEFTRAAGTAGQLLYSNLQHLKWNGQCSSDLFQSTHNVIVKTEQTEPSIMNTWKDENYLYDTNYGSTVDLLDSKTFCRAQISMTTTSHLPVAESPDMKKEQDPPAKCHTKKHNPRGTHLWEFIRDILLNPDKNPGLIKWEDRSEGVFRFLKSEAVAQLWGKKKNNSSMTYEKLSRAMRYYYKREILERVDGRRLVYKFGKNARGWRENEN
Outline: as §1

SPI1 = SPI1 (Homo sapiens, UniProt P17947 1-270)
Outline: as §1

SPIB = SPIB (Homo sapiens, UniProt Q01892 1-262)
Outline: as §1

ELK3 = molecular target: T6, ELK3 (Homo sapiens, UniProt P41970 1-407)
T6 sequence: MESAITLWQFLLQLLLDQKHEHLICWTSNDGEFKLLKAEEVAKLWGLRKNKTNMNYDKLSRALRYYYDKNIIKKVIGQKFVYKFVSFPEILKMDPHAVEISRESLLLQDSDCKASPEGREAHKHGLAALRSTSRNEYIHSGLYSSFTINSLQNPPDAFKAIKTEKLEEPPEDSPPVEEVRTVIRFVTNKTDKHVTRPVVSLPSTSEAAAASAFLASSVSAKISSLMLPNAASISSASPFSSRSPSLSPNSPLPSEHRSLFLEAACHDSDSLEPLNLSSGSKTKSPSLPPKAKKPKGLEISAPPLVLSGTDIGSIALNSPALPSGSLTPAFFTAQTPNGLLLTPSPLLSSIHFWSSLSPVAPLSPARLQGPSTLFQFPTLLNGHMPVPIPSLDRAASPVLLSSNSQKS
Outline: as §1

SPIB, sequence (Q01892 whole entry): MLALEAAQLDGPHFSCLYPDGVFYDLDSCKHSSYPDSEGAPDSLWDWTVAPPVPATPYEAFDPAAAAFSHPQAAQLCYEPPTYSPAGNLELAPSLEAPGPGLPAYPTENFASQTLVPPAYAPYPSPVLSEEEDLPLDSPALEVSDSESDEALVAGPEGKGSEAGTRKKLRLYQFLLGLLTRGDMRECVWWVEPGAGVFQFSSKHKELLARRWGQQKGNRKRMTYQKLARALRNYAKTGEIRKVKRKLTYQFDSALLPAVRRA
ELF1, sequence (P32519 whole entry): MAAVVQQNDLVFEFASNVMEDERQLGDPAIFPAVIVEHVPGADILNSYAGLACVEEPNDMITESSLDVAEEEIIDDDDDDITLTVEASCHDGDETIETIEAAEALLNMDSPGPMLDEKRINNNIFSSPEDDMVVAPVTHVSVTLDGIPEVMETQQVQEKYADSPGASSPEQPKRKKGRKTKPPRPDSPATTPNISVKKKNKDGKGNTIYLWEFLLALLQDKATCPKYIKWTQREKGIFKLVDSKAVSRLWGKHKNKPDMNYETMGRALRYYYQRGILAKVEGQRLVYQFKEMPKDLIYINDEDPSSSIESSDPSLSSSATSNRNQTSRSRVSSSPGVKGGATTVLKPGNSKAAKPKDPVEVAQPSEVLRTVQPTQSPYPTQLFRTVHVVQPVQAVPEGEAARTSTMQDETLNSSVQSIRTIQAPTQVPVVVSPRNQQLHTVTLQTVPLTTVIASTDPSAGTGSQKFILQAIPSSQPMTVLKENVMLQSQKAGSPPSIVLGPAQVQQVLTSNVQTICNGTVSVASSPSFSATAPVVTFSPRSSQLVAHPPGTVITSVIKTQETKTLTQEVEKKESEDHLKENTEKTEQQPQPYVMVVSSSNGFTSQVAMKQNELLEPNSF

Sequence | binding signal (FLI1) | binding signal (ELK1) | binding signal (GABPA) | binding signal (ERG) | binding signal (ELF1) | binding signal (EHF) | binding signal (SPI1) | binding signal (SPIB) | binding signal (ELK3)
ACTACT | 1.28 fold enrichment (6-mer frequency, TF over GST control) | 1.25 fold enrichment (6-mer frequency, TF over GST control) | 1.28 fold enrichment (6-mer frequency, TF over GST control) | 1.28 fold enrichment (6-mer frequency, TF over GST control) | 1.32 fold enrichment (6-mer frequency, TF over GST control) | 1.34 fold enrichment (6-mer frequency, TF over GST control) | 1.29 fold enrichment (6-mer frequency, TF over GST control) | 1.34 fold enrichment (6-mer frequency, TF over GST control) | 1.31 fold enrichment (6-mer frequency, TF over GST control)
TTAAGG | 1.14 fold enrichment (6-mer frequency, TF over GST control) | 1.14 fold enrichment (6-mer frequency, TF over GST control) | 1.2 fold enrichment (6-mer frequency, TF over GST control) | 1.18 fold enrichment (6-mer frequency, TF over GST control) | 1.13 fold enrichment (6-mer frequency, TF over GST control) | 1.13 fold enrichment (6-mer frequency, TF over GST control) | 1.26 fold enrichment (6-mer frequency, TF over GST control) | 1.15 fold enrichment (6-mer frequency, TF over GST control) | 1.06 fold enrichment (6-mer frequency, TF over GST control)
ATACGA | 1.09 fold enrichment (6-mer frequency, TF over GST control) | 1.12 fold enrichment (6-mer frequency, TF over GST control) | 1.1 fold enrichment (6-mer frequency, TF over GST control) | 1.14 fold enrichment (6-mer frequency, TF over GST control) | 1.14 fold enrichment (6-mer frequency, TF over GST control) | 1.12 fold enrichment (6-mer frequency, TF over GST control) | 1.08 fold enrichment (6-mer frequency, TF over GST control) | 1.09 fold enrichment (6-mer frequency, TF over GST control) | 1.23 fold enrichment (6-mer frequency, TF over GST control)
CTGCGC | 1.18 fold enrichment (6-mer frequency, TF over GST control) | 1.4 fold enrichment (6-mer frequency, TF over GST control) | 1.34 fold enrichment (6-mer frequency, TF over GST control) | 1.37 fold enrichment (6-mer frequency, TF over GST control) | 1.45 fold enrichment (6-mer frequency, TF over GST control) | 1.4 fold enrichment (6-mer frequency, TF over GST control) | 1.31 fold enrichment (6-mer frequency, TF over GST control) | 1.34 fold enrichment (6-mer frequency, TF over GST control) | 1.22 fold enrichment (6-mer frequency, TF over GST control)
TCTGAA | 1.11 fold enrichment (6-mer frequency, TF over GST control) | 1.22 fold enrichment (6-mer frequency, TF over GST control) | 1.13 fold enrichment (6-mer frequency, TF over GST control) | 1.15 fold enrichment (6-mer frequency, TF over GST control) | 1.18 fold enrichment (6-mer frequency, TF over GST control) | 1.18 fold enrichment (6-mer frequency, TF over GST control) | 1.18 fold enrichment (6-mer frequency, TF over GST control) | 1.26 fold enrichment (6-mer frequency, TF over GST control) | 1.17 fold enrichment (6-mer frequency, TF over GST control)
AATTCG | 1.29 fold enrichment (6-mer frequency, TF over GST control) | 1.26 fold enrichment (6-mer frequency, TF over GST control) | 1.24 fold enrichment (6-mer frequency, TF over GST control) | 1.3 fold enrichment (6-mer frequency, TF over GST control) | 1.29 fold enrichment (6-mer frequency, TF over GST control) | 1.23 fold enrichment (6-mer frequency, TF over GST control) | 1.13 fold enrichment (6-mer frequency, TF over GST control) | 1.38 fold enrichment (6-mer frequency, TF over GST control) | 1.29 fold enrichment (6-mer frequency, TF over GST control)
ACCTAC | 1.22 fold enrichment (6-mer frequency, TF over GST control) | 1.2 fold enrichment (6-mer frequency, TF over GST control) | 1.21 fold enrichment (6-mer frequency, TF over GST control) | 1.1 fold enrichment (6-mer frequency, TF over GST control) | 1.27 fold enrichment (6-mer frequency, TF over GST control) | 1.21 fold enrichment (6-mer frequency, TF over GST control) | 1.18 fold enrichment (6-mer frequency, TF over GST control) | 1.23 fold enrichment (6-mer frequency, TF over GST control) | 1.13 fold enrichment (6-mer frequency, TF over GST control)
CCGTCT | 1.41 fold enrichment (6-mer frequency, TF over GST control) | 1.32 fold enrichment (6-mer frequency, TF over GST control) | 1.43 fold enrichment (6-mer frequency, TF over GST control) | 1.28 fold enrichment (6-mer frequency, TF over GST control) | 1.46 fold enrichment (6-mer frequency, TF over GST control) | 1.34 fold enrichment (6-mer frequency, TF over GST control) | 1.43 fold enrichment (6-mer frequency, TF over GST control) | 1.45 fold enrichment (6-mer frequency, TF over GST control) | 1.36 fold enrichment (6-mer frequency, TF over GST control)
